# Cycloheximide cs – affects cycloheximide protein synthesis inhibition readout, counter-screen. AID 2314. max response, %. cell reporter, cycloheximide protein synthesis inhibition counterscreen. hit rate 12% among 300,000; in the data active = max response mostly above about 13%, no sharp cut-off; inactive = mostly below about 14%; also: read at 38.3 µM for the half of the compounds with a filed dose; 0% is about no effect
# Shiga toxin inh – Shiga toxin inhibition; Vero cells, Shiga toxin protein synthesis inhibition reporter; inhibition, % at 38.7 µM; hit rate 9.2% among 290,000; AID 2315; in the data active = inhibition mostly above about 28%, no sharp cut-off; inactive = mostly below about 43%; also: 0% is about no effect
# Pf growth 48h – inhibits P. falciparum growth in the first generation, 48 h | P. falciparum luciferase growth in erythrocytes, 48 h | Potency, µM (doses to about 28.7 µM), inactives show at the top dose activity change, negative = inhibition, hits mostly inhibitors | hit rate 5.9% among 310,000; also: potency is read from the fitted curve at half-maximal effect; % is scaled to controls: 0 for no effect and ±100 for the full control effect
#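 Luminescence readout; reporter = integrated firefly luciferase in P. falciparum. RBC culture at 2% hematocrit, 0.1% parasitemia final, 37 C/5% CO2; decreased signal taken as growth inhibition.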
# HCMV inh – human cytomegalovirus inhibition; HFF cells, HCMV-luciferase reporter, 72 h; hits give low values; activity change, negative = inhibition, % at 57.5 µM; hit rate 4.5% among 410,000; AID 1259415; in the data active = activity change below about -60%; inconclusive = no clear call, values can overlap the other calls; inactive = above about -39%; also: % is scaled to controls: 0 for no effect and ±100 for the full control effect
#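 Human foreskin fibroblasts infected with luciferase-reporter HCMV at MOI 1 PFU/cell, compounds at two doses. Luciferase measured 72 h post infection; normalized to buffer-only basal and Salinomycin (10uM) controls.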
# Pf growth 96h – P. falciparum growth inhibition at 96 hours; P. falciparum luciferase reporter growth, 96 h; Potency, µM (doses to about 28.7 µM), inactives show top-dose activity change, negative = inhibition, usual class: inhibitors; hit rate 6.9% among 320,000; AID 504834; also: potency is read from the fitted curve at half-maximal effect; % is scaled to controls: 0 for no effect and ±100 for the full control effect
#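 Erythrocytes infected with luciferase-expressing P. falciparum were dispensed at 2% hematocrit and 0.05% parasitemia (final), then incubated with compounds 96 hours at 37 C in 5% CO2. Luminescence after detection reagent addition reported growth.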
# * = called active by the depositor; i = inactive; ? = inconclusive; . = no result shown; [ ] = dose if it differs, or a comment. An excerpt weighted towards active compounds, which were near 20% of everything screened. Unless noted, calls follow the shape of the dose curve; as a rule, active = well fitted inhibition curve with a large enough effect; inconclusive = small, poorly fitted or top-dose-only effect, or another doubt; inactive = no such curve, though single readings can be large or run the other way.
SMILES,Cycloheximide cs,Shiga toxin inh,Pf growth 48h,HCMV inh,Pf growth 96h
Cc1ccccc1OCC(=O)OCC(=O)N1CCCc2ccccc21,.,.,5.1%,30.0,40.6%
C#CCOCCOCCOCCNc1nc(N2CCN(C(=O)CCCCCCCCCCNC(=O)[C@H]([C@@H](C)CC)n3cc(CCCCN=C(N)N)nn3)CC2)nc(N2CCN(C(=O)CCCCCCCCCCNC(=O)[C@H]([C@@H](C)CC)n3cc(CCCCN=C(N)N)nn3)CC2)n1,.,.,3.7µM*,.,4.15µM*
CC(C)c1ccc(NC(=O)CSc2ncc3c(n2)-c2ccccc2N(C)S3(=O)=O)cc1,.,.,.,9.4,.
CC(C)(C)OC(=O)NCCCC[C@H](NC(=O)c1nc[nH]c1C(=O)N1CCN(C(=O)OC(C)(C)C)CC1)C(=O)OC(C)(C)C,0.6,-17.7,?,-8.0,8.28µM*
CCC1CCCCN1C(=S)NC(=O)c1cccc([N+](=O)[O-])c1 (configuration not stated),-2.6,29.8,?,-38.6,?
CCC1CCCCN1S(=O)(=O)c1ccc(NC(=O)C2CCN(C(=O)c3ccco3)CC2)cc1 (configuration not stated),-5.8,7.2,0.0%,-24.1,?
c1ccc2nc(-c3ccncc3)ccc2c1,33.8*,84.3*,74.1%,23.3,67.4%
COc1ccc2c(c1)CCC/C2=N/OC(=O)c1ccccc1OC,28.8*,41.3,0.5%,?,?
Cc1ccc2c(c1)cc1c(=O)n(CC(=O)N3CCCC3)nc(C)n12,4.9,21.6,14.9%,.,?
COc1ccccc1CNC(=O)C1CCC(CNS(=O)(=O)c2cccc3cccnc23)CC1 (configuration not stated),-2.9,-0.6,?,-3.7,9.6%
CC1CCCN(C(=S)Nc2ccc(F)cc2)C1 (configuration not stated),7.3,8.8,0.7%,?,-10.6%[5.75 µM]
CC(=O)c1c(C)[nH]c(C(=O)OCC(=O)NCCc2ccc(F)cc2)c1C,-3.7,1.6,?,12.0,?
Cc1ccc(-n2cc(C(=O)c3ccc(F)cc3)nn2)cc1Cl,36.5*,74.9*,90.8%,89.9,290.1%
O=S(=O)(Nc1ccc2c(c1)nc1n2CCN(Cc2ccccc2)C1)c1ccc(F)cc1,-5.3,-13.1,11.7µM*,-21.2,-15.9%
Cc1nnc(SCCn2c(N3CCN(Cc4ccccc4)CC3)nc3c2c(=O)[nH]c(=O)n3C)s1,-2.0,-8.4,?,-19.2,7.38µM*
CC(=O)c1sc(NC(=O)c2oc3ccc(F)cc3c2C)nc1C,.,.,397.8%,-9.1,410.8%
Cc1noc(NS(=O)(=O)c2ccc(N/C=C\C(=O)c3ccc(Br)cc3)cc2)c1C,18.7*,57.7*,20.3%,64.6,51.7%
O=C(CCNC(=O)c1ccccc1Cl)NCCc1ccc(C(F)(F)F)cc1,5.8,-3.0,10.4%,5.2,11.2%
CCC(C)(C)NC(=O)c1ccc2c(c1)N(CC(=O)NC1CCCC1)C(=O)C(C)(C)O2,-4.6,-6.3,0.5%,?,6.57µM*
Cc1ccc(CCNC(=O)Cn2cccc2)cc1,1.4,4.0,9.5%,11.2,-1.9%
C/C(=N/Oc1nc(C)cc(C)n1)c1ccc(Cl)cc1Cl,-2.0,1.1,-7.7%,-61.1*,-11.1%
S=C1NC(c2ccccc2)=NCN1c1ccc(Cl)cc1,26.9*,81.2,.,73.0,?
COc1ccc(-n2nc(C(=O)NCC(=O)N3CCN(C)CC3)c3ccccc3c2=O)cc1,2.4,-3.3,4.5%,22.0,7.6%
Cc1ccc(-c2nc(-c3ccccn3)no2)cc1Cl,-0.6,4.6,119.3%,-64.1*,.
Cc1ccc(NC(=O)Cn2c(=O)n(Cc3ccc(F)cc3)c(=O)c3cccnc32)cc1C,.,.,.,7.1,.
SMILES,Cycloheximide cs,Shiga toxin inh,Pf growth 48h,HCMV inh,Pf growth 96h
CCOc1cc(/C=C2/C(=N)N3C=CSC3=NC2=O)ccc1OCCCOc1ccccc1C,37.6*,16.1,?,-32.8,?
CCOc1ccc(OCc2cccc(C(=O)N/N=C/c3cccnc3)c2)cc1,88.3*,165.8*,254.4%,82.7,234.0%
Cc1ccc(C)c(NC(=O)CN(C)S(=O)(=O)c2cccc3nsnc23)c1,.,.,.,-15.1,.
CC(=O)Nc1nonc1-n1nnc(C(=O)NCc2ccccc2)c1C,4.0,-8.1,-28.1%,2.9,2.33µM*
Cn1cccc1C(=O)OCC(=O)Nc1sccc1C#N,.,.,.,79.8,.
Cc1ccc(NC(=S)N(CCCN2CCOCC2)Cc2ccco2)cc1,1.4,-8.4,1.8%,5.4,11.7µM*
CSc1ccccc1NC(=O)CN(C)CC(=O)Nc1ccc(S(=O)(=O)N2CCCC2)cc1,.,.,.,-21.2,.
Cc1cc(Oc2ccc(N)cn2)ccc1Cl,12.6,35.3,23.9%,99.4,3.2%
CCc1ccc(C(c2ccccc2)c2c(C)[nH]c3ccccc23)s1 (configuration not stated),.,.,.,-62.0*,.
O=C(c1ccc(CSc2nc3ccncc3n2Cc2ccc(F)cc2)cc1)N1CCCCCC1,.,.,.,-22.0,.
COc1ccc(CC(=O)Nc2nc(C(C)(C)C)cs2)cc1,10.0,22.5,-6.6%,?,-12.3%

# Screening results from PubChem.
